{"source": "paper PMC11062922", "about": "(Nature Chemical Biology, 2023)", "set-up_in_all_cases": "species or system human, MV4-11 + K-562 + COLO205 + SK-N-BE2 + OVCAR-8", "key": {"CSNK2A1;CSNK2A3": {"tested_on": "CSNK2A1;CSNK2A3", "conditions": "read-out: apparent Kd, compound concentrations: 100 nM and 1000 nM (sheet 'Samples'), n = 1"}, "CSNK2A2": {"tested_on": "CSNK2A2", "conditions": "read-out: apparent Kd, compound concentrations: 100 nM and 1000 nM (sheet 'Samples'), n = 1"}, "FYN": {"tested_on": "FYN", "conditions": "read-out: apparent Kd; compound concentrations: 100 nM and 1000 nM (sheet 'Samples'), CATDS: 8.5832491833895103E-2; n = 1"}, "PIK3CD": {"tested_on": "PIK3CD", "conditions": "read-out: apparent Kd, n = 1"}, "PRKD1": {"tested_on": "PRKD1", "conditions": "read-out: apparent Kd; compound concentrations: 100 nM and 1000 nM (sheet 'Samples'), CATDS: 0.12301509267520799; n = 1"}, "PRKD2": {"tested_on": "PRKD2", "conditions": "read-out: apparent Kd; compound concentrations: 100 nM and 1000 nM (sheet 'Samples'), CATDS: 0.237501197916752; n = 1"}, "PRKD3": {"tested_on": "PRKD3", "conditions": "read-out: apparent Kd; compound concentrations: 100 nM and 1000 nM (sheet 'Samples'), CATDS: 0.165514181456969; n = 1"}, "DDR1": {"tested_on": "DDR1", "conditions": "read-out: apparent Kd, n = 1"}, "DDR2": {"tested_on": "DDR2", "conditions": "read-out: apparent Kd, n = 1"}, "EPHA7": {"tested_on": "EPHA7", "conditions": "read-out: apparent Kd; compound concentrations: 100 nM and 1000 nM (sheet 'Samples'), CATDS: 8.9054165794135901E-2; n = 1"}, "EPHB6": {"tested_on": "EPHB6", "conditions": "read-out: apparent Kd; compound concentrations: 100 nM and 1000 nM (sheet 'Samples'), CATDS: 9.7568833330596599E-2; n = 1"}, "FLT3": {"tested_on": "FLT3", "conditions": "read-out: apparent Kd, n = 1"}, "FLT4": {"tested_on": "FLT4", "conditions": "read-out: apparent Kd; compound concentrations: 100 nM and 1000 nM (sheet 'Samples'), CATDS: 0.353383658165352; n = 1"}, "RET": {"tested_on": "RET", "conditions": "read-out: apparent Kd; compound concentrations: 100 nM and 1000 nM (sheet 'Samples'), CATDS: 0.464290470493195; n = 1"}, "PIK3CA": {"tested_on": "PIK3CA", "conditions": "read-out: apparent Kd; compound concentrations:100 nM and 1000 nM (sheet 'Samples'); n = 1"}, "SMC4": {"tested_on": "SMC4", "conditions": "read-out: apparent Kd; compound concentrations:100 nM and 1000 nM (sheet 'Samples'); n = 1"}, "ZAK": {"tested_on": "ZAK", "conditions": "read-out: apparent Kd; compound concentrations:100 nM and 1000 nM (sheet 'Samples'); n = 1"}, "CSNK1D": {"tested_on": "CSNK1D", "conditions": "read-out: apparent Kd; compound concentrations: 100 nM and 1000 nM (sheet 'Samples'), CATDS: 7.6983160773696893E-2; n = 1"}, "CSNK1E": {"tested_on": "CSNK1E", "conditions": "read-out: apparent Kd; compound concentrations: 100 nM and 1000 nM (sheet 'Samples'), CATDS: 7.2450949047452695E-2; n = 1"}, "MAPK14": {"tested_on": "MAPK14", "conditions": "read-out: apparent Kd; compound concentrations: 100 nM and 1000 nM (sheet 'Samples'), CATDS: 9.6688337398944404E-2; n = 1"}, "NLK": {"tested_on": "NLK", "conditions": "read-out: apparent Kd; compound concentrations: 100 nM and 1000 nM (sheet 'Samples'), CATDS: 9.9124712412078902E-2; n = 1"}, "PKN3": {"tested_on": "PKN3", "conditions": "read-out: apparent Kd; compound concentrations: 100 nM and 1000 nM (sheet 'Samples'), CATDS: 0.57773444025704901; n = 1"}, "RIPK2": {"tested_on": "RIPK2", "conditions": "read-out: apparent Kd; compound concentrations: 100 nM and 1000 nM (sheet 'Samples'), CATDS: 0.16475470795078001; n = 1"}, "SPR": {"tested_on": "SPR", "conditions": "read-out: apparent Kd; compound concentrations: 100 nM and 1000 nM (sheet 'Samples'), CATDS: 9.9495378731818698E-2; n = 1"}, "TESK2": {"tested_on": "TESK2", "conditions": "read-out: apparent Kd; compound concentrations: 100 nM and 1000 nM (sheet 'Samples'), CATDS: 7.5715174552883194E-2; n = 1"}, "TGFBR2": {"tested_on": "TGFBR2", "conditions": "read-out: apparent Kd; compound concentrations: 100 nM and 1000 nM (sheet 'Samples'), CATDS: 8.5739105668182394E-2; n = 1"}, "TP53RK": {"tested_on": "TP53RK", "conditions": "read-out: apparent Kd; compound concentrations: 100 nM and 1000 nM (sheet 'Samples'), CATDS: 9.9453344807386698E-2; n = 1"}, "DJA1": {"tested_on": "T1, DJA1", "T1 construct": "gene DNAJA1", "conditions": "read-out: apparent Kd, n = 1"}, "MAP2K1": {"tested_on": "MAP2K1", "conditions": "read-out: apparent Kd; compound concentrations:100 nM and 1000 nM (sheet 'Samples'); n = 1"}, "PIM2": {"tested_on": "PIM2", "conditions": "read-out: apparent Kd; compound concentrations:100 nM and 1000 nM (sheet 'Samples'); n = 1"}, "STK26": {"tested_on": "STK26", "conditions": "read-out: apparent Kd; compound concentrations:100 nM and 1000 nM (sheet 'Samples'); n = 1"}, "TTN": {"tested_on": "TTN", "conditions": "read-out: apparent Kd; compound concentrations: 100 nM and 1000 nM (sheet 'Samples'), CATDS: 0.51725800618074103; n = 1"}, "EGFR": {"tested_on": "EGFR", "conditions": "read-out: apparent Kd; compound concentrations: 100 nM and 1000 nM (sheet 'Samples'), CATDS: 1; n = 1"}, "[1]": {"conditions": "compound concentrations:100 nM and 1000 nM (sheet 'Samples')"}}, "note": "Where two headings read alike, the source gives them in different places.", "data": [{"smiles": "CC(=O)c1c(C)c2cnc(Nc3ccn(C)n3)nc2n(C2CCCC2)c1=O", "note": "[PFE-PKIS_44]", "values": [{"measurement": "potency estimated from few doses", "setting": "CSNK2A1;CSNK2A3; CATDS: 0.47499416496698399", "result": 2260, "unit": "nM"}, {"measurement": "potency estimated from few doses", "setting": "CSNK2A2; CATDS: 0.52778498170906496", "result": 1830, "unit": "nM"}]}, {"smiles": "Cc1cccc(-c2nc(Nc3ccc4[nH]nnc4c3)c3ccccc3n2)n1", "note": "[GW867587X]", "values": [{"measurement": "potency estimated from few doses", "setting": "CSNK2A1;CSNK2A3; CATDS: 0.129612529480612", "result": 199, "unit": "nM"}, {"measurement": "potency estimated from few doses", "setting": "CSNK2A2; CATDS: 0.107908062412964", "result": 369, "unit": "nM"}, {"measurement": "potency estimated from few doses", "setting": "FYN", "result": 1180, "unit": "nM"}, {"measurement": "potency estimated from few doses", "setting": "PIK3CD; compound concentrations: 100 nM and 1000 nM (sheet 'Samples'), CATDS: 0.50363081174980595", "result": 13.2, "unit": "nM"}, {"measurement": "potency estimated from few doses", "setting": "PRKD1", "result": 233, "unit": "nM"}, {"measurement": "potency estimated from few doses", "setting": "PRKD2", "result": 47, "unit": "nM"}, {"measurement": "potency estimated from few doses", "setting": "PRKD3", "result": 103, "unit": "nM"}]}, {"smiles": "COC(=O)Nc1nc2cc(Oc3ccc(NC(=O)Nc4cc(F)ccc4F)cc3)ccc2[nH]1.Cl", "note": "[GW701424A]", "values": [{"measurement": "potency estimated from few doses", "setting": "DDR1; [1]", "result": 242, "unit": "nM"}, {"measurement": "potency estimated from few doses", "setting": "DDR2; [1]", "result": 1120, "unit": "nM"}, {"measurement": "potency estimated from few doses", "setting": "PIK3CD; [1]", "result": 11.2, "unit": "nM"}]}, {"smiles": "Nc1ncnc2occ(-c3ccc(NC(=O)Nc4cccc(C(F)(F)F)c4)cc3)c12", "note": "[GW795493X]", "values": [{"measurement": "potency estimated from few doses", "setting": "DDR1; compound concentrations: 100 nM and 1000 nM (sheet 'Samples'), CATDS: 0.13274475237022501", "result": 405, "unit": "nM"}, {"measurement": "potency estimated from few doses", "setting": "DDR2; compound concentrations: 100 nM and 1000 nM (sheet 'Samples'), CATDS: 0.11447916272035", "result": 681, "unit": "nM"}, {"measurement": "potency estimated from few doses", "setting": "EPHA7", "result": 2220, "unit": "nM"}, {"measurement": "potency estimated from few doses", "setting": "EPHB6", "result": 1350, "unit": "nM"}, {"measurement": "potency estimated from few doses", "setting": "FLT3; compound concentrations: 100 nM and 1000 nM (sheet 'Samples'), CATDS: 0.15949914238657301", "result": 229, "unit": "nM"}, {"measurement": "potency estimated from few doses", "setting": "FLT4", "result": 34.6, "unit": "nM"}, {"measurement": "potency estimated from few doses", "setting": "RET", "result": 21.6, "unit": "nM"}]}, {"smiles": "COC(=O)Nc1nc2cc(Oc3ccc(NC(=O)Nc4cccc(SC)c4)cc3)ccc2[nH]1.Cl", "note": "[GW697999A]", "values": [{"measurement": "potency estimated from few doses", "setting": "DDR1; [1]", "result": 194, "unit": "nM"}, {"measurement": "potency estimated from few doses", "setting": "DDR2; [1]", "result": 618, "unit": "nM"}, {"measurement": "potency estimated from few doses", "setting": "FLT3; [1]", "result": 332, "unit": "nM"}, {"measurement": "potency estimated from few doses", "setting": "PIK3CA", "result": 205, "unit": "nM"}, {"measurement": "potency estimated from few doses", "setting": "PIK3CD; [1]", "result": 92.1, "unit": "nM"}, {"measurement": "potency estimated from few doses", "setting": "SMC4", "result": 2010, "unit": "nM"}, {"measurement": "potency estimated from few doses", "setting": "ZAK", "result": 1910, "unit": "nM"}]}, {"smiles": "CN(C)CCN(C)C(=O)c1cc(-c2ccncc2)c(-c2ccc(Cl)c(O)c2)o1", "note": "[SB-710397_KCGS]", "values": [{"measurement": "potency estimated from few doses", "setting": "CSNK1D", "result": 1400, "unit": "nM"}, {"measurement": "potency estimated from few doses", "setting": "CSNK1E", "result": 1720, "unit": "nM"}, {"measurement": "potency estimated from few doses", "setting": "MAPK14", "result": 748, "unit": "nM"}, {"measurement": "potency estimated from few doses", "setting": "NLK", "result": 705, "unit": "nM"}, {"measurement": "potency estimated from few doses", "setting": "PKN3", "result": 30.8, "unit": "nM"}, {"measurement": "potency estimated from few doses", "setting": "RIPK2", "result": 247, "unit": "nM"}, {"measurement": "potency estimated from few doses", "setting": "SPR", "result": 698, "unit": "nM"}, {"measurement": "potency estimated from few doses", "setting": "TESK2", "result": 1480, "unit": "nM"}, {"measurement": "potency estimated from few doses", "setting": "TGFBR2", "result": 1020, "unit": "nM"}, {"measurement": "potency estimated from few doses", "setting": "TP53RK", "result": 699, "unit": "nM"}]}, {"smiles": "O=C1NC(=O)C(c2ccccc2)=C1Nc1cccc(O)c1", "note": "[SB-390534]", "values": [{"measurement": "potency estimated from few doses", "setting": "DJA1; [1]", "result": 1350, "unit": "nM"}, {"measurement": "potency estimated from few doses", "setting": "MAP2K1", "result": 1510, "unit": "nM"}, {"measurement": "potency estimated from few doses", "setting": "PIM2", "result": 2120, "unit": "nM"}, {"measurement": "potency estimated from few doses", "setting": "STK26", "result": 1580, "unit": "nM"}]}, {"smiles": "Nc1nccc2scc(-c3ccc4c(c3)CCN4C(=O)Cc3cc(F)ccc3F)c12", "note": "[GSK2587663A]", "values": [{"measurement": "potency estimated from few doses", "setting": "DJA1; compound concentrations: 100 nM and 1000 nM (sheet 'Samples'), CATDS: 0.21507760056604699", "result": 1090, "unit": "nM"}, {"measurement": "potency estimated from few doses", "setting": "PIK3CD; compound concentrations: 100 nM and 1000 nM (sheet 'Samples'), CATDS: 0.41369424364853202", "result": 127, "unit": "nM"}, {"measurement": "potency estimated from few doses", "setting": "TTN", "result": 83.2, "unit": "nM"}]}, {"smiles": "Nc1ccc(C#Cc2cncnc2Nc2ccc(OCc3cccc(F)c3)c(Cl)c2)cc1", "note": "[GW659893X]", "values": [{"measurement": "potency estimated from few doses", "setting": "EGFR", "result": 404, "unit": "nM"}]}]}
